The source of these data is PMC7862700, “An all-to-all approach to the identification of sequence-specific readers for epigenetic DNA modifications on cytosine”.

Test in all cases: DAPPL (digital affinity profiling via proximity ligation, sequencing); 10 mM Tris-HCl pH 7.5, 50 mM NaCl, 1 mM DTT, 4% glycerol, room temperature, 30 min; GST-TFs on glutathione beads, 16-mer random dsDNA library, 0.1% formaldehyde crosslink after washing; high values mean tight binding
In experiment [1] the target is T1, FEV (Homo sapiens, UniProt Q99581 1-238).
T1 sequence: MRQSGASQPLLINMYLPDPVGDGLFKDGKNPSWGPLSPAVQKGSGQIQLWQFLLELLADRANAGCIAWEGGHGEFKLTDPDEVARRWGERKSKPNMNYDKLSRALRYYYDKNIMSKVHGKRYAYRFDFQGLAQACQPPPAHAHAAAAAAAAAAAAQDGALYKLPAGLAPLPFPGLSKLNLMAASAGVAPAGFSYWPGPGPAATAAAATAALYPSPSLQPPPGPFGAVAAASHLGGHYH
The settings on record: protein: recombinant; tags: N-terminal GST; dsDNA, one strand shown. In a few lines:
(§1)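 Pools were built from human transcription factors expressed in yeast as GST fusions, captured on glutathione beads and DNA-barcoded, along with a tag-only sample. Incubation with 200 nmole of a 16-mer random double-stranded DNA library lasted 30 min at room temperature in Tris/NaCl/DTT/glycerol buffer, and was followed by washing, 0.1% formaldehyde crosslinking, proximity ligation, PCR amplification and Illumina NextSeq500 sequencing. Binding signal is the quotient of each hexamer's read frequency for a factor and its frequency for the tag-only sample.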

Experiment [2] addresses ETV5 (Homo sapiens, UniProt P41161 1-510). Particulars: protein: recombinant; tags: N-terminal GST; dsDNA, one strand shown. Put shortly: as §1
Experiment [3] concerns the target HSF1 (Homo sapiens, UniProt Q00613 1-529). Particulars: protein: recombinant; tags: N-terminal GST; chain copies: 3; dsDNA, one strand shown. Put shortly:
as §1

Experiment [4] addresses T2, SPIC (Homo sapiens, UniProt Q8N5J4 1-248).
T2 sequence: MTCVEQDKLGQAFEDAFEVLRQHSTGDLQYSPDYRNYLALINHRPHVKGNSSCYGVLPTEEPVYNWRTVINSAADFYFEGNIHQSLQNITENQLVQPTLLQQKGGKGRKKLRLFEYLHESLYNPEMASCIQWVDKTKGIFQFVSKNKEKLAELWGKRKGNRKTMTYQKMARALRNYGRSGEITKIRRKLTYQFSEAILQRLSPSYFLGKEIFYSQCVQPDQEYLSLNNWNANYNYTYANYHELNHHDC
The settings on record: protein: recombinant; tags: N-terminal GST; dsDNA, one strand shown. Put shortly: as §1

The target of experiment [5] is ELF4 (Homo sapiens, UniProt Q99607 1-663). The settings on record: protein: recombinant; tags: N-terminal GST; dsDNA, one strand shown. In a few lines:
as §1

The target in experiment [6] is T3, ELK4 (Homo sapiens, UniProt P28324-2 1-405).
T3 sequence: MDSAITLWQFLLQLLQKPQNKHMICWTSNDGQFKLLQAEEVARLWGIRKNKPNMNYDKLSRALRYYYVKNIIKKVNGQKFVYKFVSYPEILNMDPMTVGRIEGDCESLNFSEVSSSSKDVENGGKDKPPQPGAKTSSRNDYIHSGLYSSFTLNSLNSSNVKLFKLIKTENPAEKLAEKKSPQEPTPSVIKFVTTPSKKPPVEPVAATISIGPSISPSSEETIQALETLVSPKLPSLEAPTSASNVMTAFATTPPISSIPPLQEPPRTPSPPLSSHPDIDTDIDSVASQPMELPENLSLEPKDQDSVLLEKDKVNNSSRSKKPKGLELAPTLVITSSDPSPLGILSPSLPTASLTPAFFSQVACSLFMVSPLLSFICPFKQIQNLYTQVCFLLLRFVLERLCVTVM
The settings on record: protein: recombinant; tags: N-terminal GST; dsDNA, one strand shown. In a few lines:
as §1

Experiment [7] has as its target T4, ETV2 (Homo sapiens, UniProt O00321 1-342).
T4 sequence: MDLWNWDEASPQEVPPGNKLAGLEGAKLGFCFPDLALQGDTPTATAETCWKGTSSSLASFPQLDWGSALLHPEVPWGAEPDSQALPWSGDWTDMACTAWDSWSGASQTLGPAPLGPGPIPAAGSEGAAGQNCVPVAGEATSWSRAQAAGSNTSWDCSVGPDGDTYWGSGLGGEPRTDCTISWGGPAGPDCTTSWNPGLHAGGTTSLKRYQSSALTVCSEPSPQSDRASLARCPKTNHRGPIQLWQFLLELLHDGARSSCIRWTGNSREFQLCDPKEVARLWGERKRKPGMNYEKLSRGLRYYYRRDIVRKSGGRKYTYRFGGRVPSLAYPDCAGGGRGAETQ
The settings on record: protein: recombinant; tags: N-terminal GST; dsDNA, one strand shown. In a few lines: as §1

Experiment [8] deals with T5, ELF3 (Homo sapiens, UniProt P78545 1-371).
T5 sequence: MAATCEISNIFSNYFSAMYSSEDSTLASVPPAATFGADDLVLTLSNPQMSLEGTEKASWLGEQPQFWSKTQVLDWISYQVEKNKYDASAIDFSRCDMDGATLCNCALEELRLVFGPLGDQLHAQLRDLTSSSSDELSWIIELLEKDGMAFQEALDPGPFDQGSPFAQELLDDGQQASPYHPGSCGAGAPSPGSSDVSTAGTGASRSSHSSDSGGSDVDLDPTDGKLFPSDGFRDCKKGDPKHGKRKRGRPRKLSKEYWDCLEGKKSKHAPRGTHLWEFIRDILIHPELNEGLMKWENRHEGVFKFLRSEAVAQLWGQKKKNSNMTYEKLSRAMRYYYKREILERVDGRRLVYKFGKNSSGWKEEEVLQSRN
The settings on record: protein: recombinant; tags: N-terminal GST; dsDNA, one strand shown. Put shortly: as §1

The target in experiment [9] is CRX (Homo sapiens, UniProt O43186 1-299). Particulars: protein: recombinant; tags: N-terminal GST; dsDNA, one strand shown. Put shortly:
as §1

In experiment [10] the target is ETV1 (Homo sapiens, UniProt P50549 1-477). The settings on record: protein: recombinant; tags: N-terminal GST; dsDNA, one strand shown. Put shortly:
as §1

Experiment [11] has as its target T6, ERF (Homo sapiens, UniProt P50548 1-548).
T6 sequence: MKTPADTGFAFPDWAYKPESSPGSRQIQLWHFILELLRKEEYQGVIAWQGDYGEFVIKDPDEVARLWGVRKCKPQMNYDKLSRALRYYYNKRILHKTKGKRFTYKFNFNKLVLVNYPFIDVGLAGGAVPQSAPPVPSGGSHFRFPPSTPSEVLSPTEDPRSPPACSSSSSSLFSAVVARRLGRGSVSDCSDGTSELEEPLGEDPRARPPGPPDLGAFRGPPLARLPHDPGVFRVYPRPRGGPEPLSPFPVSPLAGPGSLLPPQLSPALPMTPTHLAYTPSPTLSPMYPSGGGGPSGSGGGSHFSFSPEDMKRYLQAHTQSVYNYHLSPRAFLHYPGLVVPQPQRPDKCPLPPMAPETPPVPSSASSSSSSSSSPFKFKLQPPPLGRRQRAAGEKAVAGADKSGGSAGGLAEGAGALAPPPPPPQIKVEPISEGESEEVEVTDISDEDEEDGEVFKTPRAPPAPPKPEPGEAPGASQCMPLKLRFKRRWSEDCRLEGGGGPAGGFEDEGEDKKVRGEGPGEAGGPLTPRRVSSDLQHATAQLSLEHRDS
Particulars: protein: recombinant; tags: N-terminal GST; dsDNA, one strand shown. Put shortly:
as §1

Experiment [12] has as its target T7, ETV3L (Homo sapiens, UniProt Q6ZN32 1-361).
T7 sequence: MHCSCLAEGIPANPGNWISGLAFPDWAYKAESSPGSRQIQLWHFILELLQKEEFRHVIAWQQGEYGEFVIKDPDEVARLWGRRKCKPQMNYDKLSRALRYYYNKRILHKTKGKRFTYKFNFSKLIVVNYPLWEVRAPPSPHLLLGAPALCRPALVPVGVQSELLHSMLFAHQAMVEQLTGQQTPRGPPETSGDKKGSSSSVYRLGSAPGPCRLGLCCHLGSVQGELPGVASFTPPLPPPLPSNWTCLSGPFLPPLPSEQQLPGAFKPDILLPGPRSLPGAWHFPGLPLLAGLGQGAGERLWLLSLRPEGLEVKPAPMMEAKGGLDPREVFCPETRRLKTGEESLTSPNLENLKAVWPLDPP
Particulars: protein: recombinant; tags: N-terminal GST; dsDNA, one strand shown. Put shortly:
as §1

Experiment [13] has as its target T8, ETS2 (Homo sapiens, UniProt P15036 1-469).
T8 sequence: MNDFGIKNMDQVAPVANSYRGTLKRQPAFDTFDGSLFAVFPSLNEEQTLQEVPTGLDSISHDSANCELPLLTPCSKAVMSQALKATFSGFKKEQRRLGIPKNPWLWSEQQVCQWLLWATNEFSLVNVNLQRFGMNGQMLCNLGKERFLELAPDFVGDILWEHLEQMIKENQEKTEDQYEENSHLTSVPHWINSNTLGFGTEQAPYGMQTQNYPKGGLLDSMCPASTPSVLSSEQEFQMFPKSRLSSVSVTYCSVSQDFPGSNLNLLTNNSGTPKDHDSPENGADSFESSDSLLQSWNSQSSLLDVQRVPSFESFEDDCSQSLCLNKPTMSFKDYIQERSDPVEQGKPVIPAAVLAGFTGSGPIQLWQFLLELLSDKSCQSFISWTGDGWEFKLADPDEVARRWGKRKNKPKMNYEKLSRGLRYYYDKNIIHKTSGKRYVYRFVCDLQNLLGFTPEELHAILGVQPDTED
Particulars: protein: recombinant; tags: N-terminal GST; dsDNA, one strand shown. Put shortly:
as §1

Experiment [14] addresses T9, SPDEF (Homo sapiens, UniProt O95238 1-335).
T9 sequence: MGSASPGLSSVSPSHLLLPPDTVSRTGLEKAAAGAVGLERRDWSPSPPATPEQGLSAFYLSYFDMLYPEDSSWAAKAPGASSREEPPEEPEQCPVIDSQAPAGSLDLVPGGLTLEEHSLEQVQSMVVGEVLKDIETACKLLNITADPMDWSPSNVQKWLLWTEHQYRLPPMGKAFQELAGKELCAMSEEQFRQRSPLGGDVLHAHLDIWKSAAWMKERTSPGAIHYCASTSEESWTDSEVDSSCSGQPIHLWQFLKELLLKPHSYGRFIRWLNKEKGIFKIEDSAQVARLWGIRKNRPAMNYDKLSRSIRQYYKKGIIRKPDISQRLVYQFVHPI
The settings on record: protein: recombinant; tags: N-terminal GST; dsDNA, one strand shown. In a few lines:
as §1

Experiment [15] concerns the target T10, ETV7 (Homo sapiens, UniProt Q9Y603 1-341).
T10 sequence: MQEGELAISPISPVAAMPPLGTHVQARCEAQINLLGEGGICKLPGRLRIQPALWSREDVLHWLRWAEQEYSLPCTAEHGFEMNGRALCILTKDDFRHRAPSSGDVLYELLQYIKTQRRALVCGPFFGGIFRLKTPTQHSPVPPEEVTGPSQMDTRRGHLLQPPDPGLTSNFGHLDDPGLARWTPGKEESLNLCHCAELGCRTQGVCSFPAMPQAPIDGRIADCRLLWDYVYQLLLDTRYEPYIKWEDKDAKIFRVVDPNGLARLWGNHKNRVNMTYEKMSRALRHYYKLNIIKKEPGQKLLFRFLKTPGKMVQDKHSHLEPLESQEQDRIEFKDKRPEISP
The settings on record: protein: recombinant; tags: N-terminal GST; dsDNA, one strand shown. Put shortly: as §1

The target of experiment [16] is T11, ELF5 (Homo sapiens, UniProt Q9UKW6-2 1-255).
T11 sequence: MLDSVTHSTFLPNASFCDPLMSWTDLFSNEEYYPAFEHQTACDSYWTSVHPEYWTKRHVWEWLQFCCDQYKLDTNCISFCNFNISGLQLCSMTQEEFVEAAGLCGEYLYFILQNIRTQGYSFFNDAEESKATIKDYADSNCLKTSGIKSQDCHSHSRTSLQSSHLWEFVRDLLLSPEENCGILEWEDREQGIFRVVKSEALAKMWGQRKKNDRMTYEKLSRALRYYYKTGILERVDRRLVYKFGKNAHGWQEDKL
Particulars: protein: recombinant; tags: N-terminal GST; dsDNA, one strand shown. In a few lines: as §1

In experiment [17] the target is T12, ETV3 (Homo sapiens, UniProt P41162-2 1-143).
T12 sequence: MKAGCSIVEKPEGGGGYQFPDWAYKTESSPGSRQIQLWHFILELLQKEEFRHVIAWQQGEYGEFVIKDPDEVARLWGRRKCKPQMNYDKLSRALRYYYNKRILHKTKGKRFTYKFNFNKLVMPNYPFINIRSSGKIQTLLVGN
The settings on record: protein: recombinant; tags: N-terminal GST; dsDNA, one strand shown. Put shortly:
as §1

For experiment [18], the target named is ETV6 (Homo sapiens, UniProt P41212 1-452). Particulars: protein: recombinant; tags: N-terminal GST; dsDNA, one strand shown. In a few lines:
as §1

Sequence of ETV5 (P41161 whole entry): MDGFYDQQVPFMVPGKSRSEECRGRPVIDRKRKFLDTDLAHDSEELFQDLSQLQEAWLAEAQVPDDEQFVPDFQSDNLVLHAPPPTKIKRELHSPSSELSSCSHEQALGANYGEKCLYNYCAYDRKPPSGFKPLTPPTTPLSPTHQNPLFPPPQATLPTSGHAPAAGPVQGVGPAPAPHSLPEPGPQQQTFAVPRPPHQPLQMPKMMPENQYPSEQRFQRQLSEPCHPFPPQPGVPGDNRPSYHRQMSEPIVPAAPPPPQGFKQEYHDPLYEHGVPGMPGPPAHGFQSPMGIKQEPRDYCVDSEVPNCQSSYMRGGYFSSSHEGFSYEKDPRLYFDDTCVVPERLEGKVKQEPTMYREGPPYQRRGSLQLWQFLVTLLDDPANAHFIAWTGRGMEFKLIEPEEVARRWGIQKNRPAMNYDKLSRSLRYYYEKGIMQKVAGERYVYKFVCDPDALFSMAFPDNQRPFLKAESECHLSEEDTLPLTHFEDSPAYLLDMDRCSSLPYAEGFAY
Sequence of ETV1 (P50549 whole entry): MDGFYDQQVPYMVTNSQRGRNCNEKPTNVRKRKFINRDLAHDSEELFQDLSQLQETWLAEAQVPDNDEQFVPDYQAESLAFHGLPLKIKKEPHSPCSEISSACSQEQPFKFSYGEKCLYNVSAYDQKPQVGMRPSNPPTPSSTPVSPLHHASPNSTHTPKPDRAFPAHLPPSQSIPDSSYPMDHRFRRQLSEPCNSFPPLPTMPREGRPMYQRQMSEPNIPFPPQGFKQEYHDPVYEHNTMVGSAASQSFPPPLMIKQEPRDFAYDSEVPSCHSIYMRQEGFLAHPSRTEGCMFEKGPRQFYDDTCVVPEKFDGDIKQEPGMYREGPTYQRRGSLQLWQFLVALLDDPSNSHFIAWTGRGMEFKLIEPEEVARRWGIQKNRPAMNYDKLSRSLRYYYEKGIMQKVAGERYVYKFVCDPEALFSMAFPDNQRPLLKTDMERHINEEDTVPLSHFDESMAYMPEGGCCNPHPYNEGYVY
Sequence of HSF1 (Q00613 whole entry): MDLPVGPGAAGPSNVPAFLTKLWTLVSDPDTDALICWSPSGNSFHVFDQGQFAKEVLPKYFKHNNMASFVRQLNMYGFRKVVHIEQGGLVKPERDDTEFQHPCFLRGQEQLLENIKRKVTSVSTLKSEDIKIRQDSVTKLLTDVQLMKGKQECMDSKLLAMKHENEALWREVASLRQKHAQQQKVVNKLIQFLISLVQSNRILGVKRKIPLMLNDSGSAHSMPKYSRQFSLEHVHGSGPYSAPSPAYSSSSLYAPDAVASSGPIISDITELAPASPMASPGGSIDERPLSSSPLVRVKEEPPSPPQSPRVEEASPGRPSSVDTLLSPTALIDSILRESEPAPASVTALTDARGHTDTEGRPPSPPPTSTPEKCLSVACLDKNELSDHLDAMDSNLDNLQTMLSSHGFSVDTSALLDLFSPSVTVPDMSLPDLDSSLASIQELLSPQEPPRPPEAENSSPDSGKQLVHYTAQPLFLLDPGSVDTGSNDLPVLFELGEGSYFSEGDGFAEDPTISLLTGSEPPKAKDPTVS
Sequence of CRX (O43186 whole entry): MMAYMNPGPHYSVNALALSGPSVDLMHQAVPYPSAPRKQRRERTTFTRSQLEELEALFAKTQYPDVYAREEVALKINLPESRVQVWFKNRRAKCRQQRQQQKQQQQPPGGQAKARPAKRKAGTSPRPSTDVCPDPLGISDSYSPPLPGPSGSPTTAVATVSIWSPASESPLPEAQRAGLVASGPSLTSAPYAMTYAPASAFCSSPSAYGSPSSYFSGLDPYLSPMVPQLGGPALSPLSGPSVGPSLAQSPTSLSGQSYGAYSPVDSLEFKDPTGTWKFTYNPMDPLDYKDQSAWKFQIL
Sequence of ELF4 (Q99607 whole entry): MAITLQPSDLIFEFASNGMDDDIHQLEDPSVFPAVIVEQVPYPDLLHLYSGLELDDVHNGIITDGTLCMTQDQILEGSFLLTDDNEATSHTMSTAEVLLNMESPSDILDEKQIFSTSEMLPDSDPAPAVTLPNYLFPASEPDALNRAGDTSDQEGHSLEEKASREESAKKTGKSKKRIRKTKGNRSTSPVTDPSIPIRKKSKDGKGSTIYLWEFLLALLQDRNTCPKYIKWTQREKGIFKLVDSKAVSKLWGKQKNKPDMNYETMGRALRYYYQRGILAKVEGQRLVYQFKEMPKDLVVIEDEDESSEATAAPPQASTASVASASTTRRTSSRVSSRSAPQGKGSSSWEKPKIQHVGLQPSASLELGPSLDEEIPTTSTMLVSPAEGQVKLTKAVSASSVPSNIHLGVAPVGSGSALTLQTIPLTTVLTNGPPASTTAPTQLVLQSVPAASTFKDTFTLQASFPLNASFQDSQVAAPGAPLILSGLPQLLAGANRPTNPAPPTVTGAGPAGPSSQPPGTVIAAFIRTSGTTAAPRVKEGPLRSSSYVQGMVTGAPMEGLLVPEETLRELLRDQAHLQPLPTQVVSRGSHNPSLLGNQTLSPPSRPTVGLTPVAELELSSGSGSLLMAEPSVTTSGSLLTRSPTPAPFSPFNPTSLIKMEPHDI
Sequence of ETV6 (P41212 whole entry): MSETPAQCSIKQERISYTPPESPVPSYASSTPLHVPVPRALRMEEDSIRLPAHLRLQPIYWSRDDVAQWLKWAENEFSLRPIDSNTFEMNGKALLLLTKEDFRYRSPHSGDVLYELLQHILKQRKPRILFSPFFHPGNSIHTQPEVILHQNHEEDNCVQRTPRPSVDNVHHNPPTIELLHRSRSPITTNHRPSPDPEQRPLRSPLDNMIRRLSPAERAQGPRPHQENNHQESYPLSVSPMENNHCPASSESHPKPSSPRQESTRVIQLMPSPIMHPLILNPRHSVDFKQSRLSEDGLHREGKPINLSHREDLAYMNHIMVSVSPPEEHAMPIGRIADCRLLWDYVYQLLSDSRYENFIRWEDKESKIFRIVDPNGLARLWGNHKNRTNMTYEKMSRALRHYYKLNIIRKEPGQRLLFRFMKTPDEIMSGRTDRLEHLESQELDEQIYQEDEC

Regarding CTCTCA, the binding signal in experiment [1] is 1.44 fold enrichment (6-mer frequency, TF over GST control); in [2] it was 1.35 fold enrichment (6-mer frequency, TF over GST control); in experiment [3] it was 1.2 fold enrichment (6-mer frequency, TF over GST control); in experiment [4], 1.21 fold enrichment (6-mer frequency, TF over GST control); in experiment [5] it was 1.42 fold enrichment (6-mer frequency, TF over GST control); in experiment [6], 1.45 fold enrichment (6-mer frequency, TF over GST control). Besides, the binding signal in [7] is 1.33 fold enrichment (6-mer frequency, TF over GST control); in [8] it was 1.47 fold enrichment (6-mer frequency, TF over GST control); in experiment [9], 1.24 fold enrichment (6-mer frequency, TF over GST control); in experiment [10], 1.51 fold enrichment (6-mer frequency, TF over GST control); in [11], 1.5 fold enrichment (6-mer frequency, TF over GST control); in [12] it was 1.39 fold enrichment (6-mer frequency, TF over GST control). Besides, the binding signal is 1.42 fold enrichment (6-mer frequency, TF over GST control) in experiment [13]; 1.32 fold enrichment (6-mer frequency, TF over GST control) in experiment [14]; 1.11 fold enrichment (6-mer frequency, TF over GST control) in experiment [15]; 1.28 fold enrichment (6-mer frequency, TF over GST control) in [16]; 1.43 fold enrichment (6-mer frequency, TF over GST control) in experiment [17]; 1.36 fold enrichment (6-mer frequency, TF over GST control) in experiment [18].
